The structures appear in SMILES notation. Inconclusive results are not listed. A call without a number means that no potency is given here. Activity calls are given as the source filed them. Calls follow the shape of the dose curve; as a rule, active = well fitted activation curve with a large enough effect; inconclusive = small, poorly fitted or top-dose-only effect; inactive = flat fitted curve, though single readings scatter.
Potency is read from the fitted curve at half-maximal effect.

Sequence of D(1A) dopamine receptor (Homo sapiens) (P21728 whole entry, looked up): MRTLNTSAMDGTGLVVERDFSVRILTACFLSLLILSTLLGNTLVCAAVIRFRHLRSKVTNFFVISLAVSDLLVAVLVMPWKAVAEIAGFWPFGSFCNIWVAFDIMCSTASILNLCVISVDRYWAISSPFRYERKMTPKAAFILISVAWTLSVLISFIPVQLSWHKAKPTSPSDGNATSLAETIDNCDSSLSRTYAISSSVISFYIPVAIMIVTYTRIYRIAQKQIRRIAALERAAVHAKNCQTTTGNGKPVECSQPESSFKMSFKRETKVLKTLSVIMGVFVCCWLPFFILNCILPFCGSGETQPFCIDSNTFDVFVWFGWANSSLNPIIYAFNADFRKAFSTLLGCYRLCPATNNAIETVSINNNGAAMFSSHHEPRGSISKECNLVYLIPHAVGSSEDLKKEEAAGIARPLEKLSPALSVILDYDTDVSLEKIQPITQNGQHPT

This assay has as its target D(1A) dopamine receptor (Homo sapiens) (UniProt P21728). Description: HTS Assay for Allosteric Agonists of the Human D1 Dopamine Receptor: Primary Screen for Agonists (AID 488981). Particulars: Inducible HEK293 T-REx D1 cells, calcium-flux fluorescence, 180 s kinetic; series mostly up to 41.8 µM. An excerpt: Dopamine receptors (DARs) are involved in the etiology and/or therapy of a number of neuropsychiatric and endocrine disorders. For instance, all receptor-based antiparkinsonian drugs work via stimulating the […] DAR subtype whereas all FDA-approved antipsychotic agents are antagonists of this receptor. […] There are three different types of allosteric modulators that we are seeking, two of which will stimulate or augment receptor signaling, allosteric agonists and potentiators, while the third, allosteric antagonists, will attenuate receptor signaling. The present primary screening assay measures compound agonism by tracking calcium flux in a […], inducible Hek293 Trex D1 cell line.
Freshly passaged cells are plated in 1536 well black, clear bottom plates at a density of 4000 cells/well in 3 ul of complete media containing 1x tetracycline inducer. After an overnight incubation at 30 C in 5% CO2, cells are loaded with 2 ul of the no wash Calcium Assay Kit (ABD Bioquest) and incubated at room temperature for 30 to 90 minutes. A 10 cycle (1 second/cycle) baseline measurement is taken and then the FDSS online 1536 pintool delivers 23 nl of compound library (as well as dopamine controls) to the plate. The plate is measured for kinetically at 1 cycle/sec for 180 seconds and is considered to be the agonist portion of the assay (eg, compounds which activate a positive calcium response during this portion are flagged as potential agonists). Following the 180 second read, 1 ul of an EC20 of dopamine is delivered by an onboard pipette head. Measurements are taken kinetically for an additional 180 seconds.
In the case of `CN(C)c1ccc(/C=C2\C(=O)Nc3ccccc32)cc1`, the Potency entry is “inactive”.
For the molecule `CN1CCc2cc(O)c(O)cc2C(c2ccccc2)C1` (stereo not given), the Potency result was “inactive”.
Consider `CN1C2CC(OC(=O)[C@H](CO)c3ccccc3)CC1C1OC12` (stereo not given in full), for which the Potency entry is “inactive”.
For `C[C@@H](CN1CCC(Cc2ccccc2)CC1)[C@@H](O)c1ccc(O)cc1`, the Potency entry is “inactive”.
The entry for `N#C/C(=C\c1ccc(O)c(O)c1)C(=O)NCCCc1ccccc1` is “inactive”; for `CCc1c(C(=O)NCCc2ccc(N3CCCCC3)cc2)[nH]c2ccc(Cl)cc12` it is “inactive”; for `C[N+](C)(C)CCOP(=O)(O)OP(=O)([O-])OC[C@H]1O[C@@H](n2ccc(N)nc2=O)[C@H](O)[C@@H]1O` it is “inactive”.
The entry for `CC(C)ON([C@@H](C(=O)NO)C(C)C)S(=O)(=O)c1ccc(-c2ccccc2)cc1` is “inactive”.
For `CN(C)CCC(c1ccc(Cl)cc1)c1ccccn1` (stereo not given), the Potency result is “inactive”.
Regarding `Nc1ncnc2c1ncn2[C@@H]1O[C@H](COP(=O)(O)OP(=O)(O)OP(=O)(O)OP(=O)(O)OC[C@@H]2O[C@H](n3cnc4c(N)ncnc43)[C@@H](O)[C@H]2O)[C@@H](O)[C@H]1O`, the Potency was 0.562 µM (active).
For `CCCCC/C=C\CC(O)/C=C/c1cccc(CC(O)CCCCO)n1` (stereo not given), the Potency result is “inactive”.
As for `CCCCCCCCCCCCCCCCCC(=O)OC(CC(=O)O)C[N+](C)(C)C` (stereo not given), the figure is 11.2 µM (active); as for `Cc1nc2sccn2c(=O)c1CCN1CCC(=C(c2ccccc2)c2ccc(F)cc2)CC1`, “inactive”.
`CC(C)(C=O)Cc1cc(C(C)(C)C)c(O)c(C(C)(C)C)c1`: the Potency entry was “inactive”.
As for `NCCCCCCCCCCN`, the Potency result is “inactive”.
As for `NCCNC(=O)c1ncsc1-c1cccc(F)c1`, the entry is “inactive”.
The entry for `C=CC(N)CCC(=O)O` (stereo not given) is “inactive”; for `Oc1ccccc1O` it is “inactive”.
The entry for `Cc1cc(NC2CCCCC2)nc(-n2nc(C)cc2C)n1` is “inactive”.
With `O=[N+]([O-])c1ccc2c(c1)S(=O)(=O)C=C2`, the Potency entry was “inactive”.
Take `CC(C)NC[C@H](O)COc1cccc2[nH]ccc12`: the Potency entry is “inactive”.
The entry for `NCCCS(=O)(=O)O` is “inactive”; for `CCCCCCCCCCCCCCCCCC(=O)NCC(COP(=O)([O-])OCC[N+](C)(C)C)OCC` (stereo not given) it is 10 µM (active); for `O=C(O)CCCC[C@@H]1CCSS1` it is “inactive”.
As for `Nc1nc(SCc2ccc([N+](=O)[O-])cc2)c2ncn([C@@H]3O[C@H](CO)[C@@H](O)[C@H]3O)c2n1`, the entry is “inactive”.
On to `CCCCC#Cc1nc(NC)c2ncn([C@@H]3O[C@H](CO)[C@@H](O)[C@H]3O)c2n1`, for which the Potency entry is “inactive”.
As for `COc1cc(OC)c(/C=C2/C(=O)Nc3ccccc32)c(OC)c1`, the entry is “inactive”; as for `NC(=O)C1=CN(C2OC(COP(=O)(O)OP(=O)(O)OC[C@H]3O[C@@H](n4cnc5c(N)ncnc54)[C@H](OP(=O)(O)O)[C@@H]3O)C(O)C2O)C=CC1` (stereo not given in full), “inactive”; as for `CC1OC1P(=O)(O)O` (stereo not given), “inactive”.
As for `COc1cccc(OC)c1OCCNCC1COc2ccccc2O1` (stereo not given), the entry is “inactive”; as for `Fc1ccc(C(OCCCc2cnc[nH]2)c2ccc(F)cc2)cc1`, “inactive”; as for `CC(=O)/C=C1\C(=O)N(C)c2ccccc21`, “inactive”.
`CN1CCc2cccc3c2C1Cc1ccc(O)c(O)c1-3` (stereo not given): the Potency result was “inactive”.
As for `O=C(O)CC1CC(c2ccccc2)=NO1` (stereo not given), the entry is “inactive”.
As for `CCN(CC)c1ncnc2c1ncn2[C@@H]1O[C@H](COP(=O)(O)OP(=O)(O)C(Br)(Br)P(=O)(O)O)[C@@H](O)[C@H]1O`, the entry is “inactive”; as for `CO/N=C(\C(=O)N[C@@H]1C(=O)N2C(C(=O)O)=C(COC(C)=O)CS[C@H]12)c1csc(N)n1`, “inactive”; as for `Nc1ncnc2c1c(I)cn2[C@@H]1C[C@H](N)[C@@H](O)[C@H]1O`, “inactive”.
As for `Cn1c(=O)c2[nH]c(-c3ccccc3)nc2n(C)c1=O`, the entry is “inactive”; as for `Oc1cc(O)cc(/C=C/c2ccc(O)c(O)c2)c1`, “inactive”; as for `O=C1/C(=C/c2ccsc2)CC/C1=C\c1cccs1`, “inactive”.

These data come from PubChem BioAssay (NCATS).
